Eight compounds from PubChem BioAssay (Tox21) can be followed below.

Structures are written as SMILES. Values without a mark were called inactive. Records with an inconclusive call do not appear. Activity calls are given as the source filed them. Unless noted, the call rests on the fitted dose curve; in most records, active means well fitted curve in the direction sought with a large enough effect in the repeat runs; inconclusive means weak or mixed curves; inactive means no such curve, though single readings can be large; an effect the other way counts as inactive or inconclusive.

Experiment [1] can be described thus: qHTS assay to identify small molecule antagonists of the estrogen receptor alpha (ER-alpha) signaling pathway using the BG1 cell line in the presence of 0.1 nM 17-beta-estradiol - cell viability counter screen (AID 1259241). Further: nearly all actives have a fitted effect of over 40% in size. The procedure, abridged: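 Estradiol-stimulated (0.1 nM) VM7Luc4E2 cells exposed to compounds 22 hr; viability measured by fluorescence of cleaved CellTiter-Fluor substrate after 30 min.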

Experiment [2] deals with Androgen receptor (Homo sapiens) (UniProt P10275). Nature of the experiment: qHTS assay to identify small molecule antagonists of the androgen receptor (AR) signaling pathway using the MDA cell line in the presence of 0.5 nM R1881 (AID 1259243). Further: nearly all actives have a fitted effect of over 50% in size. Further: potency means the concentration at half of the fitted maximal effect. A digest of the protocol:
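Antagonist mode quantitative HTS in MDA-kb2 MMTV-luciferase cells, agonist R1881 at 0.5 nM final, 16 hr exposure at 37C and 0% CO2, luminescent detection.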
(In general: Quantitative high-throughput screening tests each substance at several concentrations.)

The target of experiment [3] is Estrogen receptor (Homo sapiens) (UniProt P03372). The experiment is described as follows: qHTS assay to identify small molecule antagonists of the estrogen receptor alpha (ER-alpha) signaling pathway using the BG1 cell line in the presence of 0.1 nM 17-beta-estradiol (AID 1259244). Further: nearly all actives have a fitted effect of over 50% in size. Further: potency means the concentration at half of the fitted maximal effect. A digest of the protocol:
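Reporter is a stably transfected luciferase under four estrogen responsive elements in VM7Luc4E2 cells expressing native full-length ER-alpha; inhibition of 0.1 nM (final) 17beta-estradiol-driven signal over 22 h is read by luminescence.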

Experiment [4] in a line: qHTS assay to identify small molecule HDAC inhibitors (AID 1259364). Further: potency means the concentration at half of the fitted maximal effect.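 Further: wild-type HCT-116 cells with endogenous class I/II HDAC activity; nearly all actives have a fitted effect of over 45% in size.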 The procedure, abridged:
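Quantitative high-throughput format: overnight-seeded HCT-116 cells got compounds for 2 hr at 37C; HDAC-Glo I/II reagent added, 30 min RT, luminescence measured.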

Experiment [5] can be described thus: qHTS assay to identify small molecule HDAC inhibitors - cell viability counter screen (AID 1259365). Further: series mostly up to about 92 µM; nearly all actives have a fitted effect of over 50% in size. The procedure, abridged:
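After overnight seeding at 1,500 cells per well, wild-type HCT-116 cultures took up compounds in DMSO for 2hr at 37 C. Viable cell content came from luminescence with CellTiter-Glo.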

Experiment [6] is described as follows: qHTS assay to identify small molecule agonists of the sonic hedgehog signaling (Shh) pathway - cell viability counter screen (AID 1259366). Further: nearly all actives have a fitted effect of over 50% in size. Further: potency means the concentration at half of the fitted maximal effect. A digest of the protocol: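 Same-well cytotoxicity read. Gli1-Luc reporter 3T3 cells; compounds 24hr, 37C/5% CO2; CellTiter-Fluor fluorescence.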
Experiment [7] is described as follows: qHTS assay to identify small molecule agonists of the sonic hedgehog signaling (Shh) pathway (AID 1259368; calls by dose curve;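 further: NIH/3T3-derived 3T3Gli1-Luc cells carrying a stable Gli1-driven firefly luciferase reporter; series mostly up to about 92 µM; nearly all actives have a fitted effect of over 15% in size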). The procedure, abridged:
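Quantitative high-throughput format using a Gli1-driven firefly luciferase reporter line derived from NIH/3T3 cells. After a 24 hr compound treatment at 37 C and 5% CO2, luminescence reported Gli1 response element activity.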

Experiment [8] in a line: qHTS assay to identify small molecule antagonists of the sonic hedgehog signaling (Shh) pathway (AID 1259369; calls by dose curve; further: nearly all actives have a fitted effect of over 45% in size; further: potency means the concentration at half of the fitted maximal effect). The procedure, abridged: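 Stable Gli1-Luc reporter NIH/3T3 clone; quantitative HTS in stimulated mode with conditioned medium. Luminescence measured after 24hr compound treatment at 37 C.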
Experiment [9] can be described thus: qHTS assay to identify small molecule agonists of the androgen receptor (AR) signaling pathway in the presence of an antagonist - cell viability counter screen (AID 1259379). Further: nearly all actives have a fitted effect of over 25% in size. Further: potency means the concentration at half of the fitted maximal effect. The procedure, abridged:
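Nilutamide-containing (3.0uM final) MDA-kb2 cultures, 3,000 cells/well, were treated with compounds across 15 concentrations. After 16 hr at 37C with no CO2, cell viability was determined by CellTiter-Fluor fluorescence in the luciferase assay wells.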

Experiment [10] concerns the target Androgen receptor (Homo sapiens) (UniProt P10275). Nature of the experiment: qHTS assay to identify small molecule agonists of the androgen receptor (AR) signaling pathway in the presence of an antagonist (AID 1259381; calls by dose curve; further: nearly all actives have a fitted effect of over 15% in size). The procedure, abridged: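 Reporter-gene luminescence from MDA-kb2 cells exposed 16hr at 37C (0% CO2) to 15-point compound titrations with 3.0uM final nilutamide as AR antagonist.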

Experiment [11] addresses Estrogen receptor (Homo sapiens) (UniProt P03372). The experiment is described as follows: qHTS assay to identify small molecule agonists of the estrogen receptor alpha (ER-alpha) signaling pathway in the presence of an antagonist (AID 1259383; calls by dose curve; further: nearly all actives have a fitted effect of over 15% in size; further: potency means the concentration at half of the fitted maximal effect; on activation: top concentration of the series differs between compounds). The procedure, abridged:
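Readout was ERE-driven luciferase luminescence in VM7Luc4E2 cells, which express full-length ER-alpha endogenously. Compounds were tested at 15 concentrations for 22hr alongside 10.0nM ICI-182,780 (final concentration).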

Experiment [12] is described as follows: qHTS assay to identify small molecule agonists or antagonists of the thyroid stimulating hormone receptor (TSHR) signaling pathway - wild type cell line counter screen (AID 1259384; calls by dose curve). The procedure, abridged: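 Wild-type HEK293 cells were plated 18 h at 37 C/5% CO2, pin-dosed with compound plus Ro20-1724 medium, held 30 min at room temperature, then given cAMP-d2 and anti-cAMP-cryptate; fluorescence was read after 1 h. Fifteen concentrations, triplicate.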

Experiment [13] has as its target Thyrotropin receptor (Homo sapiens) (UniProt P16473). Nature of the experiment: qHTS assay to identify small molecule antagonists of the thyroid stimulating hormone receptor (TSHR) signaling pathway (AID 1259385; calls by dose curve; further: nearly all actives have a fitted effect of over 20% in size; further: potency means the concentration at half of the fitted maximal effect). A digest of the protocol: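 TSHR-HEK293 cells were plated and held 18 h at 37C/5% CO2, then given compound plus Ro20-1724 and stimulated with TSH at 1.5 ng/mL final. After 30 min at room temperature, cAMP was detected with cAMP-d2/anti-cAMP-cryptate (1 h) by fluorescence.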

A short description of experiment [14]: qHTS assay to identify small molecule phospholipidosis (PLD) inducers (AID 1259344; active means well fitted curve in the direction sought with a large enough effect; an effect the other way counts as inactive or inconclusive). The procedure, abridged:
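After 4 h attachment on collagen I, HepG2 cells were dosed with compound alongside LipidTOX Red, kept 24 h at 37 C, fixed, and imaged for lamellar phospholipid pits.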

Experiment [15] deals with Estrogen receptor beta (Homo sapiens) (UniProt Q92731). Nature of the experiment: qHTS assay to identify small molecule agonists of the estrogen receptor beta (ER-beta) signaling pathway (AID 1259377; active means well fitted activation curve with a large enough effect in the signal ratio in the repeat runs, not every such curve was filed as active; the % refers to the signal ratio). A digest of the protocol: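 Read-out: beta-lactamase FRET fluorescence. Cell line: ER-beta-UAS-bla HEK293T in 2% charcoal-stripped FBS. Exposure: 16 hr at 37C. Substrate step: 2 h at room temperature.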

Experiment [16] has the same target. Nature of the experiment: qHTS assay to identify small molecule antagonists of the estrogen receptor beta (ER-beta) signaling pathway (AID 1259378; active means well fitted inhibition curve with a large enough effect in the signal ratio in the repeat runs, not every such curve was filed as active; the % refers to the signal ratio; further: potency means the concentration at half of the fitted maximal effect). The procedure, abridged: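 ER-beta-UAS-bla HEK293T (GripTite) cells in 2% charcoal-stripped FBS medium were preincubated 6 hr at 37C, dosed with compound, then stimulated with 1 nM E2 (final) for 16 hr; beta-lactamase reporter read by B/G FRET fluorescence after 2 hr substrate loading.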

A short description of experiment [17]: qHTS assay to identify small molecule agonists of the estrogen receptor beta (ER-beta) signaling pathway - cell viability counter screen (AID 1259380). Further: nearly all actives have a fitted effect of over 30% in size. Further: potency means the concentration at half of the fitted maximal effect. A digest of the protocol: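 Steps: plate ER-beta-UAS-bla HEK293T cells, rest 6 hr; add compounds in DMSO; incubate 16 hr at 37C, 5% CO2; add FRET substrate 2 hr; add CellTiter-Glo, wait 30 min at room temperature; read luminescence.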

Experiment [18] in a line: qHTS assay to identify small molecule antagonists of the estrogen receptor beta (ER-beta) signaling pathway - cell viability counter screen (AID 1259382). Further: nearly all actives have a fitted effect of over 55% in size. Further: potency means the concentration at half of the fitted maximal effect. The procedure, abridged: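 Viability is scored by CellTiter-Glo luminescence (30 min, room temperature) in ER-beta-UAS-bla HEK293T wells already read for reporter fluorescence. Compound exposure lasts 16 hr at 37C alongside 1nM 17-beta-estradiol in charcoal-stripped serum medium.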

A short description of experiment [19]: qHTS assay to identify small molecule antagonists of the sonic hedgehog signaling (Shh) pathway - cell viability counter screen (AID 1259367). Further: nearly all actives have a fitted effect of over 55% in size. Further: potency means the concentration at half of the fitted maximal effect. A digest of the protocol: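 Conditioned medium drove Shh signaling in 3T3 Gli1-Luc cells exposed to compounds at 37C and 5% CO2. Viability was determined from CellTiter-Fluor fluorescence, with reagent incubated 1 hr after 23 hr of treatment.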

A short description of experiment [20]: qHTS assay to identify small molecule antagonists of the androgen receptor (AR) signaling pathway using the MDA cell line in the presence of 0.5 nM R1881 - cell viability counter screen (AID 1259242). Further: nearly all actives have a fitted effect of over 45% in size. A digest of the protocol: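 qHTS format. MDA-kb2 (MMTV-luc, AR/GR responsive) + cpd + 0.5 nM R1881 final, 16 hr 37C/0% CO2 → CellTiter-Fluor 30 min → fluorescence intensity.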

Chain of Estrogen receptor (Homo sapiens) (P03372 whole entry, looked up): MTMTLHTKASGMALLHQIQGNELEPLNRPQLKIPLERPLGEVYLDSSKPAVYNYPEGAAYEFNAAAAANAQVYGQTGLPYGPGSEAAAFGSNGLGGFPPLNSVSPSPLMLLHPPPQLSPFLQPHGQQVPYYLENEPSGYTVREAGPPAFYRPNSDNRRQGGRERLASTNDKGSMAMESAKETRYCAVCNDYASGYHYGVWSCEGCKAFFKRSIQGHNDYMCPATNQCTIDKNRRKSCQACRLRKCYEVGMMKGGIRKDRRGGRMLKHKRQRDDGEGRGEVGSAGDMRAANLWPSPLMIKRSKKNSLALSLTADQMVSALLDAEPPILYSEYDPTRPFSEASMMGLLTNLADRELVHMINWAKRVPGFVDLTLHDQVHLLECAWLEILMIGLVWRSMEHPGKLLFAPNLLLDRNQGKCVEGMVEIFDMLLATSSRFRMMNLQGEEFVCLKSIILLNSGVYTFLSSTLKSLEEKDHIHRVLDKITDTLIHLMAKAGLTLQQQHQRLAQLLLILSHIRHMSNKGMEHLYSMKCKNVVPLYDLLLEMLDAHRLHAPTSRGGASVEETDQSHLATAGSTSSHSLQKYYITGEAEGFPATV
Chain of Androgen receptor (Homo sapiens) (P10275 whole entry, looked up): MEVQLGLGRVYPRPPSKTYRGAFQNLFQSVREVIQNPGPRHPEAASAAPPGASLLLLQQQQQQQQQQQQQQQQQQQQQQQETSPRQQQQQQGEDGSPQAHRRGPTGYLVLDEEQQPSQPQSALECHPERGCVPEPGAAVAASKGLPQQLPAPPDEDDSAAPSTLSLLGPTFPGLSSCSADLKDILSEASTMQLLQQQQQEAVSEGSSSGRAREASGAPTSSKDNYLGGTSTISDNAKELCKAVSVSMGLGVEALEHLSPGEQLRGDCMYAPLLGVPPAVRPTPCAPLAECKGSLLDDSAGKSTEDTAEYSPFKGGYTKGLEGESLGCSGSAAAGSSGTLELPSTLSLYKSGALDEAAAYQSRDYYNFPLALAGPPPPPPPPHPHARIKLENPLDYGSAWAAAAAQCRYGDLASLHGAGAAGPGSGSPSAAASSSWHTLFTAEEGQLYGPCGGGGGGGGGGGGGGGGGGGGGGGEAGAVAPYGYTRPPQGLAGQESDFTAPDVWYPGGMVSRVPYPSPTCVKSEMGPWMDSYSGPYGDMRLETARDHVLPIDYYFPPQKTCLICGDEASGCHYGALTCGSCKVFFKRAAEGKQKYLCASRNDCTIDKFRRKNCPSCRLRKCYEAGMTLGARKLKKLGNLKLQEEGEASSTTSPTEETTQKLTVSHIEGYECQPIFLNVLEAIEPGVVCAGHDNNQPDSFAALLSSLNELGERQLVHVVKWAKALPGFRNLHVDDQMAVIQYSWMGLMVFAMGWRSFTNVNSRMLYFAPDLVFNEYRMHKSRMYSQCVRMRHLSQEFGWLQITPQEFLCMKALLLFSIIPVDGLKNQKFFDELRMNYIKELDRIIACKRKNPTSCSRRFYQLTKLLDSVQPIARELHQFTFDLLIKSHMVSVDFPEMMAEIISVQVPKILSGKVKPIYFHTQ
Chain of Thyrotropin receptor (Homo sapiens) (P16473 whole entry, looked up): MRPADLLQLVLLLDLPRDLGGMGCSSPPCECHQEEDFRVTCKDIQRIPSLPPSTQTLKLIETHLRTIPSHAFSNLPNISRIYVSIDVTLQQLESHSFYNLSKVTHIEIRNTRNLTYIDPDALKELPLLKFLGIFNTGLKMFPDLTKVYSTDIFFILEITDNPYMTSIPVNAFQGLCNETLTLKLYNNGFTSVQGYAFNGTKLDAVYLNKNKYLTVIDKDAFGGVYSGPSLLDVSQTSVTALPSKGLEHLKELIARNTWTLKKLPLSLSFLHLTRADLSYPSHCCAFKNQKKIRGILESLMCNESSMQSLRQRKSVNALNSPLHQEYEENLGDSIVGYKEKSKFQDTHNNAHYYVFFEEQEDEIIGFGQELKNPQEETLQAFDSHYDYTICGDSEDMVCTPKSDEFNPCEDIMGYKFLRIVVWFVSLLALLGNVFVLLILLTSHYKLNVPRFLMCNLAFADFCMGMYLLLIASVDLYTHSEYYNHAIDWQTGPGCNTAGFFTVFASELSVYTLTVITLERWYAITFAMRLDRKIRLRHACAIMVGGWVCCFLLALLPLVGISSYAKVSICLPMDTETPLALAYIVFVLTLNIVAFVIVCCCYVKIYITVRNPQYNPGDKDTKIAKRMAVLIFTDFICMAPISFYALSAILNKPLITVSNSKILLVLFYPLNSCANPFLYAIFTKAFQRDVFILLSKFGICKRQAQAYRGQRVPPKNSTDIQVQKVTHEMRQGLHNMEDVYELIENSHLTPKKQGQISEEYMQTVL
Chain of Estrogen receptor beta (Homo sapiens) (Q92731 whole entry, looked up): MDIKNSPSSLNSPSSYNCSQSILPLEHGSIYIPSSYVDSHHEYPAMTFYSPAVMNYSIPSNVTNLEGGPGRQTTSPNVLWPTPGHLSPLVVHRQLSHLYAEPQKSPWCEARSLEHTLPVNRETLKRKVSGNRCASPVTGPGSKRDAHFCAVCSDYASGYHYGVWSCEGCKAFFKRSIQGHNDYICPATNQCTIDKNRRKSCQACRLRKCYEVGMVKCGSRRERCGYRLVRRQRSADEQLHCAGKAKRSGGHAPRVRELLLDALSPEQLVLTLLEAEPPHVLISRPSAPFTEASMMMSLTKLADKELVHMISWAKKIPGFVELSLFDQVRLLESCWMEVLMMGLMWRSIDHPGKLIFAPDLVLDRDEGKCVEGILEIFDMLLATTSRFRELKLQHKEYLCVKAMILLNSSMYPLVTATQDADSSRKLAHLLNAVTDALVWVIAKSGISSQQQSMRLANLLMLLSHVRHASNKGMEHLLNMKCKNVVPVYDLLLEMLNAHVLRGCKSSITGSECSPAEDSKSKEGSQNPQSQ

For `Oc1ccc(N=Nc2ccccc2)cc1`, the Potency result in experiment [1], in experiment [3], in experiment [5], in experiment [7], in experiment [10] and in experiment [13] was “inactive” in each case. The Potency was 31 µM (active) in [2]; 2.77 µM (active) in experiment [4]; 27.7 µM (active) in experiment [6]; 43.8 µM (active) in experiment [8]; 24.7 µM (active) in experiment [9]; 24.7 µM (active) in experiment [11]. Also, in experiment [12], the outcome was inactive.
Take `C[C@@H](NCCCc1cccc(C(F)(F)F)c1)c1cccc2ccccc12`: the Potency entry in experiment [1], in [14], in experiment [4], in [5], in experiment [7] and in experiment [15] was “inactive” throughout. Further, the Potency result in experiment [10] and in [11] was “inactive” each time. In addition, the Potency is 18.8 µM (active) in experiment [2]; 18.8 µM (active) in experiment [8]; 10.6 µM (active) in experiment [16]; 29.8 µM (active) in experiment [9]; 21.1 µM (active) in experiment [17]; 18.8 µM (active) in [18]. The call in experiment [12] was inactive.
In the case of `Cc1ccc2oc(CN(Cc3ccccc3)C(=O)Nc3c(F)cc(F)cc3F)c(-c3ccc(Cl)cc3)c2c1`, the Potency entry in experiment [1], in [3], in experiment [4], in experiment [5], in experiment [6] and in experiment [19] was “inactive” each time. In addition, the Potency entry in experiment [7], in experiment [8], in experiment [15], in [9], in experiment [17] and in experiment [18] was “inactive” in each case. Also, the Potency entry in experiment [11] and in experiment [13] was “inactive” throughout. Moreover, the outcome in [12] was inactive.
Turning to `Cc1ccc(O)c2ncccc12`, the Potency result in [1], in experiment [14], in experiment [4], in [5], in [7] and in [10] was “inactive” in each case. Besides, the Potency result in experiment [11] and in experiment [13] was “inactive” throughout. Also, the Potency in experiment [2] is 10.6 µM (active); in experiment [3] it was 11.9 µM (active); in [6] it was 1.33 µM (active); in experiment [19] it was 1.33 µM (active). The result in experiment [12] was inactive.
`CCCCCCCCCCCCCC[P+](CCCC)(CCCC)CCCC` (tested in a mixture with another compound): the Potency result in [1], in experiment [4], in [7], in experiment [10] and in [11] was “inactive” in each case. Further, the Potency in experiment [2] was 1.94 µM (active); in experiment [6], 27.5 µM (active); in experiment [19] it was 61.5 µM (active); in [8], 0.138 µM (active); in experiment [9], 7.74 µM (active); in experiment [17] it was 19.4 µM (active). Further, the Potency in experiment [18] is 27.5 µM (active); in experiment [13], 69 µM (active). For the same compound, the result in experiment [12] was inactive.
With `C/C=C1/C(=O)C[C@H]2[C@@H]3CCC4=CC(=O)CC[C@]4(C)[C@H]3CC[C@]12C`, the Potency entry in experiment [1], in experiment [20], in [4], in [19], in experiment [7] and in [18] was “inactive” throughout. For the same compound, the Potency entry in [11] is “inactive”. The Potency in experiment [9] is 54.3 µM (active).
As to `CCCCCOC(=O)CCCC`, the Potency entry in [1], in experiment [3], in [4], in experiment [5], in experiment [6] and in experiment [19] was “inactive” each time. The Potency result in [7], in experiment [8], in experiment [15], in experiment [16], in [9] and in experiment [17] was “inactive” in each case. Further, the Potency entry in experiment [18], in [11] and in experiment [13] was “inactive” throughout. The compound was classed as inactive in [12].
On to `C[C@@H]1C[C@H]2[C@@H]3CCC4=CC(=O)C=C[C@]4(C)[C@@]3(Cl)[C@@H](O)C[C@]2(C)[C@@]1(OC(=O)c1ccco1)C(=O)CCl`, for which the Potency result in experiment [1], in experiment [2], in experiment [14], in [4], in experiment [5] and in experiment [7] was “inactive” in each case. Besides, the Potency result in [15] and in experiment [13] was “inactive” in each case. Further, the Potency in experiment [17] was 8.41 µM (active). Also, the compound was classed as inactive in experiment [12].
